sEH activator = soluble epoxide hydrolase activators, primary screen, biochemical, human sEH; purified human sEH enzymatic activity, activator screen; activation, % at 2 µM; 91,000 tested, 0.04% active; AID 717, 2007; in the data active = activation above about 37%
CYP2C19 inhib = blockers of cytochrome P450 2C19 activity – biochemical, luminescence, ADME assay, primary screen; inhibition, % at 5 µM; AID 778, 2007; P33261; 96,000 tested, 21% active; CYP2C19 Supersomes, luciferin-H EGE luminescence, 30 min;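 active = CYP2C19 inhibition above a set limit at 5 µM in the primary screen, cut at about 50% in these data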;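 note: plate controls were negative control wells for no effect and 2.5 mM tranylcypromine positive control for full effect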
Target sequence (P33261 whole entry, looked up): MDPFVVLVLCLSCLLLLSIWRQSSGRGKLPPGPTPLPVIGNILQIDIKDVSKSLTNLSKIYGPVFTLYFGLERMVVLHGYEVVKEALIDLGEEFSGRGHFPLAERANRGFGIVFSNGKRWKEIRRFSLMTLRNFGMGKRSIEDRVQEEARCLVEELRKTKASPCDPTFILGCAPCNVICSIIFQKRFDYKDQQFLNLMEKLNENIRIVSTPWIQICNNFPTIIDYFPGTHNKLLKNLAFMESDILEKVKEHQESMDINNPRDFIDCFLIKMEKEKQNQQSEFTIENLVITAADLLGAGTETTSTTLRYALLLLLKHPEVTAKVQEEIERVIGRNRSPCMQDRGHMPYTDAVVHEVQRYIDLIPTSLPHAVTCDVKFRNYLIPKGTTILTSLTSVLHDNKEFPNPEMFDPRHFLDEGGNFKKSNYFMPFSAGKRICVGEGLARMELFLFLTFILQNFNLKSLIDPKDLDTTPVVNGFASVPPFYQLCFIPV
CYP2C9 inh = blockers of cytochrome P450 2C9 activity – biochemical, luminescence, ADME assay, primary screen. inhibition, % at 5 µM. 96,000 tested, 20% active. CYP2C9 Supersomes, luciferin-H conversion. AID 777, 2007. P11712;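 active = blocking of liver enzyme CYP2C9 beyond about 50% at 5 µM, limit read from the data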
CYP2C9 act = human CYP2C9 activators, primary screen, biochemical, luminescence; recombinant CYP2C9, luciferin-H conversion; active compounds read high; factor 1 = untreated enzyme, 0 = blocked; 96,000 tested, 1.4% active; Cytochrome P450 2C9 (Homo sapiens), P11712; activation factor at 5 µM;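 active = activation factor of 2 or more for CYP2C9 at a 5 µM dose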;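 note: 0 = sulfaphenazole-blocked wells and 1 = vehicle-only wells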
sEH inh = soluble epoxide hydrolase inhibitors, primary screen, biochemical, human sEH; Bifunctional epoxide hydrolase 2 (Homo sapiens), P34913; recombinant human sEH enzymatic activity assay; inhibition, % at 2 µM; 91,000 tested, 0.34% active; AID 707, 2007; in the data active = inhibition above about 80%
CYP2C19 activ = human CYP2C19 activators, primary screen, biochemical, luminescence; recombinant CYP2C19, luciferin-H EGE luminescence; active compounds read high; 0 = fully inhibited enzyme, 1 = untreated enzyme; activation factor at 5 µM; 96,000 tested, under 10 active; AID 1025, 2008; Cytochrome P450 2C19 (Homo sapiens), P33261;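 active = activation factor of at least 2 at 5 µM in the primary screen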;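 note: 0 = wells with 2.5 mM tranylcypromine and 1 = vehicle-only wells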
Starred values were filed as active, the others as inactive; · = no result shown. Shown are actives, neighbours in structure and some others; about 27% of the full set was active somewhere.

SMILES	sEH activator	CYP2C19 inhib	CYP2C9 inh	CYP2C9 act	sEH inh	CYP2C19 activ
Cc1c(Cl)c([N+](=O)[O-])nn1Cc1ccc(C(=O)N/N=C\c2cccc(Br)c2)o1	-96	68*	64*	0.4	96*	0.3
O=C(CSc1ccc(Cl)cc1)c1ccco1	-3	13	16	0.8	3	0.9
COCCNC(=O)Cc1ccc(Br)cc1	·	56*	-7	1.1	·	0.4
Cc1cc(O)ccc1Nc1nc2ccccc2nc1Nc1ccc(O)cc1C	-2	87*	96*	0	1	0.1
NCCCCCc1nnc(SCc2ccc(Cl)cc2Cl)o1	2	61*	37	0.6	-3	0.4
CCOC(=O)c1c(C)c(C(=O)NC(C)COC)c(C)n1CC (stereo unspecified)	·	5	0	1	·	0.9
Cc1ccc2c(c1)nnn2C1CCN(S(=O)(=O)c2ccc3ccccc3c2)CC1	-2	·	·	·	2	·
O=C(NCCN1CCOCC1)c1cc2sccc2n1Cc1ccc(Cl)cc1	·	70*	69*	0.3	·	0.3
CCOc1cc(C)c(-c2onc(C(F)(F)F)c2-c2csc(C)n2)c(O)c1	6	76*	21	0.8	-8	0.2
COC(=O)c1c(C)oc2ccc(OC(=O)N3CCOCC3)cc12	14	-8	-13	1.1	-12	1.1
Cc1nn(C)c(C)c1NC(=O)CN1CCC(O)(c2ccc3c(c2)OCO3)CC1	0	-7	-7	1.1	0	1.1
CCOC(=O)c1ccc(NS(=O)(=O)c2ccc3c(c2)CCCN3C(C)=O)cc1	-4	11	72*	0.3	4	0.9
CNc1oc(-c2cccs2)nc1C#N	18	1	-29	1.3	-20	1
CCOC(=O)N1CCN(CC(O)COC2CC(C)CC(C)(C)C2)CC1 (stereo unspecified)	1	-4	6	0.9	-1	1
CC(OC(=O)c1cc2sccc2n1C)C(=O)NCc1ccco1 (stereo unspecified)	8	90*	79*	0.2	-10	0.1
COc1ccc(NC(=O)N2CCN(c3cccc(C(F)(F)F)c3)CC2)cc1	-21	-10	-31	1.3	19	1.1
O=C(Nc1ccccc1)c1cccc(S(=O)(=O)NCc2ccco2)c1	-23	51*	51*	0.5	23	0.5
O=C(O)CSc1nnc(-c2cccs2)n1-c1ccc(Cl)cc1	-7	2	4	1	7	1
CCOC(=O)c1cn(-c2nc(-c3ccc(Cl)cc3)cs2)c2c(F)c(N3CC(C)OC(C)C3)c(F)cc2c1=O (stereo unspecified)	1	-6	6	0.9	-1	1.1
CC1(C)Cc2c(c(N3CCOCC3)nc3sc4c(NCc5ccco5)nnnc4c23)CS1	-8	61*	93*	0.1	9	0.4
Cc1nc(C)c(NC(=O)N2CCc3ccccc32)cc1NC(=O)N1CCc2ccccc21	-13	52*	77*	0.2	12	0.5
O=c1c2c3c(sc2n2c(=S)[nH]nc2n1Cc1ccccc1)CN(Cc1ccccc1)CC3	5	·	·	·	-1	·
CC(=O)N1CCc2cc(S(=O)(=O)NC(C(=O)NCc3ccccc3)C(C)C)ccc21 (stereo unspecified)	-7	-11	23	0.8	10	1.1
CS(=O)(=O)Nc1cccc2cccnc12	-1	5	-136	2.4*	2	1
COc1cc(C(=O)N2CCN(C(=O)Cc3ccccc3)CC2)cc(OC)c1OC	2	-18	-15	1.1	-2	1.2
COc1ccc(NC(=S)N2CCC(c3nc4ccccc4[nH]3)CC2)c(OC)c1	·	22	59*	0.4	·	0.8
CC(C)Oc1ccc(C(=O)NC2(C(F)(F)F)N=C3SCCN3C2=O)cc1 (stereo unspecified)	10	-17	14	0.9	-13	1.2

High-throughput results (PubChem)
